Test results published in PubChem BioAssay (NCI).
The panel holds about 79,000 compounds, 15% with a hit somewhere; the sample as a whole holds those more often. Values without a mark were called inactive. The source made the active and inactive calls. No stated cut-off is given here; in the data, active means growth inhibition above about 70%; inactive means the rest.

Experiments:
[1] = NCI Yeast Anticancer Drug Screen. Data for the rad50 strain (AID 155);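 further: 0% = growth of vehicle-only cultures of the same strain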; conditions: S. cerevisiae rad50 strain growth inhibition, stronger effect = higher value
Summary of the method: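 Yeast carrying a defined DNA repair defect were exposed to test compounds, and growth was compared with vehicle-treated controls to give percent inhibition.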

[2] = NCI Yeast Anticancer Drug Screen. Data for the mec2-1 strain (AID 157); conditions: S. cerevisiae mec2-1 strain, stronger effect = higher value
Summary of the method: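 Each compound was tested on mec2-1 yeast, a strain altered in DNA damage repair or cell cycle control. Growth inhibition is reported relative to vehicle.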

[3] = NCI Yeast Anticancer Drug Screen. Data for the sgs1 mgt1 strain (AID 161);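 further: 0% = growth of cultures given vehicle only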; conditions: S. cerevisiae sgs1 mgt1 strain, stronger effect = higher value
Summary of the method: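 Genetically altered yeast, compound exposure, growth inhibition relative to vehicle.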

[4] = NCI Yeast Anticancer Drug Screen. Data for the cln2 rad14 strain (AID 165);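 further: 0% = growth equal to vehicle treated cultures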; conditions: S. cerevisiae cln2 rad14 strain, stronger effect = higher value
Summary of the method: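 Test compounds were added to cln2 rad14 yeast cultures; inhibition of growth was then determined by comparison with vehicle treatment.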

[5] = NCI Yeast Anticancer Drug Screen. Data for the bub3 strain (AID 167); conditions: S. cerevisiae bub3 mutant strain, stronger effect = higher value
Summary of the method: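 Compounds were applied to a genetically altered yeast strain carrying a cell-cycle control defect. Growth inhibition was scored against vehicle-treated controls.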

[6] = NCI Yeast Anticancer Drug Screen. Data for the mlh1 rad18 strain (AID 175); conditions: S. cerevisiae mlh1 rad18 strain growth inhibition, stronger effect = higher value
Summary of the method: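 Inhibition values reflect reduced growth of mutant yeast versus vehicle-treated controls following compound exposure; the mutations affect DNA damage repair.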

[7] = at 5.0 µM (retest, dose inferred, filed as 0.5)
[8] = at 50.0 µM (retest, dose inferred, filed as 5.0)

SMILES | growth inhibition [1, 7] | growth inhibition [1, 8] | growth inhibition ([1]; at 50.0 µM) | growth inhibition [2, 7] | growth inhibition [2, 8] | growth inhibition ([2]; at 50.0 µM) | growth inhibition [3, 7] | growth inhibition [3, 8] | growth inhibition ([3]; at 50.0 µM) | growth inhibition [4, 7] | growth inhibition [4, 8] | growth inhibition ([4]; at 50.0 µM) | growth inhibition [5, 7] | growth inhibition [5, 8] | growth inhibition ([5]; at 50.0 µM) | growth inhibition [6, 7] | growth inhibition [6, 8] | growth inhibition ([6]; at 50.0 µM)
CCOC(=O)Cc1csc(/N=C\c2c(O)c3ccccc3oc2=O)n1 | 22% | 38% | -4.35% | 16% | 25% | -32.4% | 22% | 37% | -10.9% | 26% | 21% | 18.7% | 20% | 42% | -27.1% | 24% | 45% | 41.4%
COc1cccc2c1C(=O)c1c(O)c3c(c(O)c1C2=O)C[C@@](O)(C(=O)CO)C[C@@H]3OC1CC(N(C)C)C(O)C(C)O1 (some centres not stated) | 94% (active) | 95% (active) | 90.1% (active) | 96% (active) | 97% (active) | 91.8% (active) | 97% (active) | 97% (active) | 91.2% (active) | 96% (active) | 95% (active) | 88.8% (active) | 95% (active) | 97% (active) | 89.3% (active) | 94% (active) | 94% (active) | 90.7% (active)
O=C(Nc1ncnc2c1ncn2C1CC(O)C(CO)O1)c1ccccc1 (configuration not stated) | 1% | 1% | -2.25% | -2% | 0% | -11.3% | -1% | 1% | -0.05% | -6% | -2% | -23.9% | -2% | -1% | 54.1% | -4% | 4% | -17.8%
O=C(N/C(=C\c1ccc(/C=C(\NC(=O)c2ccccc2)c2nc3ccccc3s2)cc1)c1nc2ccccc2s1)c1ccccc1 | 57% | 57% | 85.1% (active) | 32% | 32% | 87.5% (active) | 42% | 42% | 85.6% (active) | 38% | 38% | 84.7% (active) | 60% | 60% | 85.5% (active) | 28% | 28% | 83.8% (active)
